# High-throughput results (PubChem)
# NPSR antag – qHTS Assay for Antagonists of the Neuropeptide S Receptor: cAMP Signal Transduction; CHO-NPSR cells, cAMP TR-FRET, antagonist mode; Potency, µM (highest dose often 38.3 µM), without a hit: at the highest dose activity change, negative = inhibition, hits mostly inhibitors; 220,000 compounds, 1% hits; AID 1461, 2008; further: nearly all actives have a fitted effect of over 50% in size
# B2AR arrestin – qHTS assay of beta-arrestin-biased ligands of beta2-adrenergic receptor; Beta-2 adrenergic receptor (Homo sapiens), P07550; beta-arrestin recruitment to beta2AR, cell-based reporter; Potency, µM (series often up to 46.1 µM), without a hit: at the top dose activation, most hits filed as activators; 330,000 compounds, 0.02% hits; AID 492947, 2010;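 further: 0% = DMSO controls and full agonism = EC100 isoproterenol or metaproterenol; nearly all actives have a fitted effect of over 65% in size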
# Gal4-VP16 FLuc – VP16 counterscreen qHTS for inhibitors of ROR gamma transcriptional activity; Drosophila S2 Gal4-VP16 UAS-luciferase, luminescence, 20 h; AID 2546, 2010; 310,000 compounds, 3.5% hits; Potency, µM (titrated, usually from 53.6 µM), for the others: at the top dose activity, negative = inhibition, most hits filed as inhibitors;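 further: Gal4-VP16 expression switched on by copper sulfate through the metallothionein promoter; nearly all actives have a fitted effect of over 50% in size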
# RORg inh – qHTS for inhibitors of ROR gamma transcriptional activity | Nuclear receptor ROR-gamma (Mus musculus), P51450 | Drosophila S2 Gal4-RORgamma UAS-luciferase reporter, 20 h | Potency, µM (titrated, usually from 53.6 µM), for the others: top-dose activity change, negative = inhibition, hits mostly inhibitors | 310,000 compounds, 5.4% hits | AID 2551, 2010; further: nearly all actives have a fitted effect of over 60% in size
# Target sequence (P51450 whole entry, looked up, the tested form may be a part): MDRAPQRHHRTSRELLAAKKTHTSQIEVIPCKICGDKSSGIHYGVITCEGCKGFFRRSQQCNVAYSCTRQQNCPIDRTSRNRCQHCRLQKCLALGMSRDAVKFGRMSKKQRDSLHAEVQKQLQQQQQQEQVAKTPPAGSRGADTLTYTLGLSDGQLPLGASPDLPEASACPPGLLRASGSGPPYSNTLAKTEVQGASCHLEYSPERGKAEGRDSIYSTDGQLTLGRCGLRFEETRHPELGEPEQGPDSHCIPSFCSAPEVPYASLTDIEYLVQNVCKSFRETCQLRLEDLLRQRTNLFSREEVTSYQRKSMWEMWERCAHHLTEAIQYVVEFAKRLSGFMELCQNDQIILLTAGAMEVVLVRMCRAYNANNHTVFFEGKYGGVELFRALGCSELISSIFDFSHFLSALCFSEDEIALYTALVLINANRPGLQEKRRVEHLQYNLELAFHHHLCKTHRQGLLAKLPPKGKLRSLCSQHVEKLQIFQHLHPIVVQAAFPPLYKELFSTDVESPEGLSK
#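 Stable Schneider cell line, Gal4 DNA-binding domain fused to ROR gamma, UAS-luciferase. Cmpd 1 hr RT → CuSO4 700 uM final → 20 hr RT → luciferase reagent 10 min → luminescence.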
# Numbers without * were called inactive; ? = inconclusive; / = no result shown; [ ] = remark or other dose. Compounds with a hit are over-represented: about 5.7% of the library has one in this group of screens. The call rests on the fitted dose curve; in most records, active means well fitted curve in the direction sought with a large enough effect; inconclusive means small, poorly fitted or top-dose-only effect, or another doubt; inactive means no such curve, though single readings can be large; an effect the other way counts as inactive or inconclusive. Unless noted, on the % scale 0 is the no-effect control and ±100 the full control effect; potency means the concentration at half of the fitted maximal effect.
SMILES,NPSR antag,B2AR arrestin,Gal4-VP16 FLuc,RORg inh
CC(=O)NC1C(O)O[C@H](C(=O)O)[C@@H](O)[C@@H]1O (stereo not given in full),/,/,12%,0%
CCn1nc(C)cc1C(=O)N1CCCC(Nc2ccc(C(C)C)cc2)C1 (stereo not given),/,-1%,/,/
O=C(O)CNC(=O)c1ccc([N+](=O)[O-])cc1,/,/,-24%,0%
Cc1nc2ccccn2c1C(=O)N/N=C/c1cc(C)n(-c2ccc(Cl)cc2)c1C,?,0%,13µM*,20µM*
CCSc1nnc(NC(=O)C(CC)(C(F)(F)F)C(F)(F)F)s1,-20%[46.1 µM],0%,16µM*,10µM*
NC(=S)N/N=C/c1ccc(C(F)(F)F)cc1,3%,0%,5.6µM*,5µM*
Oc1cccc2c(NC(=S)Nc3ccc(OC(F)F)cc3)cccc12,1%,4%,11µM*,?
Cc1cc(C)n(CC(=O)N/N=C/c2cc([N+](=O)[O-])ccc2O)n1,21%,0%,2.8µM*,2.8µM*
CCOc1ccc(/C=C/[N+](=O)[O-])c2ccccc12,10µM*,0%,?,?
COC(=O)C1(O)CC(C(C)C)=NN1C(=O)c1ccccc1 (stereo not given),8%,-1%,14%,-18%
O=c1c(O)cc(C2Oc3cc(O)cc(O)c3CC2O)cc2c(C3Oc4cc(O)cc(O)c4CC3O)cc(O)c(O)c12 (stereo not given),/,/,-27%,-7%
N#CCCn1c(=O)c(-c2ccc(F)cc2)nc2cnc(N3CCNCC3)nc21,/,/,-5%,4%
COc1ccc(/C=N/Nc2ncnc3sc4c(c23)CCCC4)cc1OC,-7%,0%,4µM*,3.2µM*
CSCCC(NS(=O)(=O)c1ccccc1)C(=O)OCc1cc(=O)oc2cc(O)ccc12 (stereo not given),/,0%,/,/
COc1ccc([C@]23Cc4cc(OC)c(OC)cc4C(O2)C2=C(CC(C)(C)CC2=O)O3)cc1,/,-1%[9.22 µM],-3%[10 µM],1%[10 µM]
O=C(CCC(=O)c1ccc(Oc2ccccc2)cc1)Nc1ccc(Cl)cc1Cl,-15%[46.1 µM],4%,0%,-1%
Fc1ccccc1/C=N/Nc1nc2ccccc2o1,/,0%,11µM*,6.3µM*
COc1ccc(Cc2nnc(N/N=C/c3ccc(C)o3)[nH]c2=O)cc1,-3%,0%,-26%,11µM*
COc1cc2c(cc1O)CCC1C2CC[C@]2(C)[C@@H](O)CC[C@@H]12 (stereo not given in full),4%[46.1 µM],/,/,/
COc1ccccc1OCC(=O)NNC(=O)CCCC(=O)NNC(=O)COc1ccccc1OC,/,0%,-11%,-1%[1.91 µM]
Cc1nc(-c2cccc(NC(=O)c3ccco3)c2)cs1,/,0%,27%,32%
CN(C)c1ncc2nc(CCc3ccccc3)c(=O)n(Cc3ccc(F)cc3)c2n1,/,/,2%,-12%
CCc1ccc2nc3c(c(C(=O)O)c2c1)CCC3,-7%[46.1 µM],-1%,-16%,?
Cc1nn(Cc2cccc(C(=O)N3N=C(C(F)F)CC3(O)C(F)F)c2)c(C)c1[N+](=O)[O-] (stereo not given),-12%[46.1 µM],0%,-25%,?
BrC(Br)C(Br)Br,/,/,11%,1%
SMILES,NPSR antag,B2AR arrestin,Gal4-VP16 FLuc,RORg inh
O=C(/C=C/c1ccc([N+](=O)[O-])s1)N1CCCC1,-21%,0%,13µM*,6.3µM*
CC(C)NC(=S)N/N=C/C1=CCC2CC1C2(C)C (stereo not given),17%[46.1 µM],-1%,1.8µM*,0.79µM*
O=C(O)C1CCCCC1C(=O)NCCc1cccc(Cl)c1 (stereo not given),7%[46.1 µM],-1%,-14%,1%
Cc1cc(C)c(/C=N/NC(=O)c2nnn(-c3nonc3N)c2CN2CCC(C)CC2)c(C)c1,/,0%,?,?
COc1ccc(CCN2Cc3c(N)cccc3C2=O)cc1OC,/,0%,2%,11%
CN(C)c1ncc2nc(-c3ccccc3)c(=O)n(-c3ccccc3)c2n1,/,/,-12%,-26%
CCc1nnc(NC(=O)CSc2nc(-c3ccccc3)cc(-c3ccc(F)cc3)c2C#N)s1,10µM*,0%,-7%,?
Cc1c(Br)c(O)c(Br)c(O)c1/C=N/n1c(-c2ccccc2)n[nH]c1=S,/,0%,3%,7%
O=C(CN1C(=O)c2ccccc2S1(=O)=O)c1ccc(F)c(F)c1,/,-1%,11µM*,10µM*
COc1ccccc1NC(=S)NC1CC2CCC1C2 (stereo not given),-2%,-1%,16µM*,2.2µM*
CC[C@@H]1[C@H]2CCCC(=O)N3CC[C@@H](C[C@@H]1OC(=O)Nc1ccccc1)[C@@H]23,/,0%,-2%,-10%
CC(C)Cn1c(-c2ccccc2)nc(=S)c2c1CCCC2,4%[46.1 µM],0%,-16%,20µM*
CC(=O)/C(=N\Nc1cccc(Cl)c1)Sc1cccc2cccnc12,21%,-1%,?,3.2µM*
O=C(Nc1ncc(Cc2ccccc2Cl)s1)C1=NCCN1,25%,0%,3.2µM*,4µM*
O=Cc1cccc(Oc2ccc([N+](=O)[O-])cc2[N+](=O)[O-])c1,12%,0%,3%,14µM*
Fc1ccc(NC(=S)Nc2ccc(Cl)cc2)cc1,-16%,0%,-4%,?
COc1cccc(/C=N/NC(=O)c2cc3c(OC)cccc3[nH]2)c1OC,9%,-1%,-11%,46%
CC(=O)Oc1c(-c2ccco2)oc2ccccc2c1=O,-31%,4%,?,13µM*
CCC(CC)c1nnc(NC(=O)c2ccc3ccccc3n2)s1,?,4%,10µM*,3.5µM*
CCCN(CCC)CCNC(=O)c1cc2c(=O)n(C)c3ccccc3c2n1C,2%[46.1 µM],0%,-1%,-19%
COc1cc(/C=C/c2ccc3cccc(O)c3n2)c(Br)cc1O,/,8%,?,2.8µM*
Cc1onc(-c2ccccc2Cl)c1C(=O)N/N=C(\N)COc1ccc(Cl)cc1,-7%[46.1 µM],0%,1µM*,0.45µM*
O=C(NCCc1ccccc1F)c1ccc2c(c1)OCCO2,/,0%,0.79µM*,0.63µM*
OCC1=CC[N+]2(Cc3ccccc3)CCC(O)[C@@H]12 (stereo not given in full),/,/,-6%,2%
CC(=O)OC1C=C[C@@H](OC(C)=O)C1 (stereo not given in full),/,/,-8%,2%
Cc1cc(SCC(=O)NCC2CCCO2)nc2ccccc12 (stereo not given),/,-2%,-1%,8%
Cc1ccc(S(=O)(=O)/C=C\C#N)cc1,/,/,0.56µM*,0.63µM*
Oc1ccccc1/C=N/Nc1cc(N2CCCC2)nc(N2CCCC2)n1,-52%,-1%,?,11µM*
CCOc1ccc(N2C(=O)CC(NCCNc3ccc(C(=O)c4cccs4)cc3)C2=O)cc1 (stereo not given),-15%,0%,-7%,?
